For some of these results: Measured potencies and affinities stand elsewhere.
Experiments:
Parameters in all cases: scale not given: direction of the effect not stated beside the values
[1] = molecular target: Protein translocase subunit SecA (Escherichia coli (strain K12)) (UniProt P10408); assay: Assay to Identify E. coli SecA ATPase Inhibitors; type: functional; conditions: 30 µM
[2] = molecular target: T1, Ubiquitin-activating enzyme e1, putative (Leishmania donovani (strain BPK282A1)) (UniProt E9BSI1); assay: Leishmania donovani Ubiquitin Activating Enzyme (LdE1); type: functional; conditions: 30 µM
T1 sequence (whole entry): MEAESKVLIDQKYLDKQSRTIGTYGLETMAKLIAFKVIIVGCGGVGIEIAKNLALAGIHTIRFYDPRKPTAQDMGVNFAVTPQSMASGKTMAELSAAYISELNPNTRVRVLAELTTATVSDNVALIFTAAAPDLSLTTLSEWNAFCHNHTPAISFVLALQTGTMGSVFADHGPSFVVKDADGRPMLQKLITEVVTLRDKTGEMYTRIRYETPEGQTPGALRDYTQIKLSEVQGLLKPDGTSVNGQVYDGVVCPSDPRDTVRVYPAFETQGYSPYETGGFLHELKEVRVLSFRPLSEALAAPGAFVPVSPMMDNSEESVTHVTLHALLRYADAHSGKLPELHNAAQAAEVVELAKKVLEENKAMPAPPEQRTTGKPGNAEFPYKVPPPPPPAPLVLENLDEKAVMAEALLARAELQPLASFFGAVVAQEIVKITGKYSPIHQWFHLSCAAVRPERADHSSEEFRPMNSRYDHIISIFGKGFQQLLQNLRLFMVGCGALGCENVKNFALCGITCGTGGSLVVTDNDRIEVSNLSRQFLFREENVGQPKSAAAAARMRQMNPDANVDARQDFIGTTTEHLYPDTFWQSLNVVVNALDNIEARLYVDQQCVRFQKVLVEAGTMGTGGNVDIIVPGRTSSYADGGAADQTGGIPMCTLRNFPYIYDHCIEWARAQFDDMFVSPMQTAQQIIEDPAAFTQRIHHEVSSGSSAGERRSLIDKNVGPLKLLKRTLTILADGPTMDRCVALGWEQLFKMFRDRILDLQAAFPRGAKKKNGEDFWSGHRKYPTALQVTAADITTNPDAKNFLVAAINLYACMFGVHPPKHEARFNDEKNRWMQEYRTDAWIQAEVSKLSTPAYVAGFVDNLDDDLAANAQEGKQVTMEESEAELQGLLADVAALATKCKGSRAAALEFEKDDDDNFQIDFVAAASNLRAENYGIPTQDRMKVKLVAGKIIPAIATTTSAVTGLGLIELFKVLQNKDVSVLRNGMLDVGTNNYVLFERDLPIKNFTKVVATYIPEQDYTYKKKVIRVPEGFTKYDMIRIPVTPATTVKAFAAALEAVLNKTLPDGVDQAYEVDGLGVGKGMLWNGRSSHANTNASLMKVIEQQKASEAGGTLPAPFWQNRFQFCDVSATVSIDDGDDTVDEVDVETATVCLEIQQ

[3] = molecular target: AMP-activated protein kinase, AMPK (Homo sapiens) (UniProt P54646+O43741+P54619+Q9UGJ0+Q9Y478+Q13131+Q9UGI9); assay: AMP-dependent Kinase enzyme assay. An in vitro enzyme assay that detects ADP turnover that is directly proportional to AMPK activity. This uses naive AMPK that is activated during the assay with MK-8722; type: functional; conditions: 30 µM
[4] = molecular target: Sialic acid-binding Ig-like lectin 9 (Homo sapiens) (UniProt Q9Y336); assay: Hs-Siglec9 ALPHAscreen SOP 20170721; conditions: 10 µM
Trypanosoma cruzi = assay: Trypanosoma cruzi phosphomannomutase and mannose-1-phosphate guanylyltransferase assay; type: functional; conditions: 10 µM
[5] = molecular target: T2, Arginase-2, mitochondrial (Homo sapiens) (UniProt P78540); assay: in vitro enzyme assay to detect the production of urea directly proportional to the activity of Arginase II; type: functional; conditions: 33.3 µM; note: in the data most compounds retested in dose-response had high values
T2 sequence (whole entry): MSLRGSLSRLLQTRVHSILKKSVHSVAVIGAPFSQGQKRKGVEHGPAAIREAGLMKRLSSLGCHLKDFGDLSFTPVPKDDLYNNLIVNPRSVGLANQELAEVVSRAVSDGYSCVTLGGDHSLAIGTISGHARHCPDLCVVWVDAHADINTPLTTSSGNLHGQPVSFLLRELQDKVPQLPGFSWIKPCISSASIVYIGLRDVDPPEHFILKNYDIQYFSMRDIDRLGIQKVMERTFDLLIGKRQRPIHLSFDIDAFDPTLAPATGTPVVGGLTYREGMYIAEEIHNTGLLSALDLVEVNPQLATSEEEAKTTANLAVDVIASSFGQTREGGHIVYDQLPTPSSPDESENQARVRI

[6] = molecular target: T3, Proteasome subunit beta (Trypanosoma cruzi) (UniProt O96673); assay: Trypanosoma cruzi proteasome chymotrypsin-like activity (TcProtChymo) assay.; note: in the data most compounds retested in dose-response had high values; type: functional; conditions: 9.37 µM
T3 sequence (whole entry): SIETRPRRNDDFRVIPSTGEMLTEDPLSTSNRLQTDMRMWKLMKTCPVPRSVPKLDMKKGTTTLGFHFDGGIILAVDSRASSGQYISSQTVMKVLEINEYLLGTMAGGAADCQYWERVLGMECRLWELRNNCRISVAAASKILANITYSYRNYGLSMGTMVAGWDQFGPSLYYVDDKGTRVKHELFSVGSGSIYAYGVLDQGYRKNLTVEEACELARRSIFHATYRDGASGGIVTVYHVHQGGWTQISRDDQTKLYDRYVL

Homo sapiens = organism: Homo sapiens; assay: To identify inhibition of the IFN signalling (Jak-Stat) pathway via expression of an eGFP reporter gene under the control of an IFN-stimulated response element (ISRE) containing MxA promoter.; type: functional; conditions: 30 µM
[7] = molecular target: T4, Tyrosyl-tRNA synthetase, putative (Trypanosoma cruzi (strain CL Brener)) (UniProt Q4DSP6); assay: Trypanosoma cruzi tyrosyl tRNA synthetase (TcYRS) _High Tyrosine SOP; type: functional; conditions: 30 µM; note: in the data most compounds retested in dose-response had high values
T4 sequence (whole entry): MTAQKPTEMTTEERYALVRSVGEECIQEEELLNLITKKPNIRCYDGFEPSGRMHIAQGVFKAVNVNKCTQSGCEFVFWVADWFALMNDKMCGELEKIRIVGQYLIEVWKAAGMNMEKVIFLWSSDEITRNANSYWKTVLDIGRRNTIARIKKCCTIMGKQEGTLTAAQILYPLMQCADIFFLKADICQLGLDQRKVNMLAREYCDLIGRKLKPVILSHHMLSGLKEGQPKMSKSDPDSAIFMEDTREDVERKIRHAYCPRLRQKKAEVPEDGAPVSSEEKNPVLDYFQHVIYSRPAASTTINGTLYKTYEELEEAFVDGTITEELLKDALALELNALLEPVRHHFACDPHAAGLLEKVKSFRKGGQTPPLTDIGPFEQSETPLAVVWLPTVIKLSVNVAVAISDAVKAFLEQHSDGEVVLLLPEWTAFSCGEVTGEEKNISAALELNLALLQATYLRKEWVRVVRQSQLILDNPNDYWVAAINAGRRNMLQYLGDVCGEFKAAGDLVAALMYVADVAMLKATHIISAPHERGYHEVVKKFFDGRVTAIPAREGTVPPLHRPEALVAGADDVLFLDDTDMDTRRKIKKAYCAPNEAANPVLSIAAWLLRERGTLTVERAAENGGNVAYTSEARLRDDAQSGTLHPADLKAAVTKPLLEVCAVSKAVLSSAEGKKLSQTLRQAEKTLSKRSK

[8] = molecular target: T4, Tyrosyl-tRNA synthetase, putative (Trypanosoma cruzi (strain CL Brener)); assay: Trypanosoma cruzi tyrosyl tRNA synthetase (TcYRS) SOP; type: functional; conditions: 30 µM
[9] = molecular target: Chromo domain-containing protein 1 (Saccharomyces cerevisiae (strain ATCC 204508 / S288c) (Baker's yeast)) (UniProt P32657); assay: ScCHD-1 Enzyme Inhibition Assay; type: functional; conditions: 30 µM; note: in the data most compounds retested in dose-response had high values
Chromo domain-containing protein 1 (Saccharomyces cerevisiae (strain ATCC 204508 / S288c) (Baker's yeast)), sequence (P32657 whole entry, the tested form may be a part): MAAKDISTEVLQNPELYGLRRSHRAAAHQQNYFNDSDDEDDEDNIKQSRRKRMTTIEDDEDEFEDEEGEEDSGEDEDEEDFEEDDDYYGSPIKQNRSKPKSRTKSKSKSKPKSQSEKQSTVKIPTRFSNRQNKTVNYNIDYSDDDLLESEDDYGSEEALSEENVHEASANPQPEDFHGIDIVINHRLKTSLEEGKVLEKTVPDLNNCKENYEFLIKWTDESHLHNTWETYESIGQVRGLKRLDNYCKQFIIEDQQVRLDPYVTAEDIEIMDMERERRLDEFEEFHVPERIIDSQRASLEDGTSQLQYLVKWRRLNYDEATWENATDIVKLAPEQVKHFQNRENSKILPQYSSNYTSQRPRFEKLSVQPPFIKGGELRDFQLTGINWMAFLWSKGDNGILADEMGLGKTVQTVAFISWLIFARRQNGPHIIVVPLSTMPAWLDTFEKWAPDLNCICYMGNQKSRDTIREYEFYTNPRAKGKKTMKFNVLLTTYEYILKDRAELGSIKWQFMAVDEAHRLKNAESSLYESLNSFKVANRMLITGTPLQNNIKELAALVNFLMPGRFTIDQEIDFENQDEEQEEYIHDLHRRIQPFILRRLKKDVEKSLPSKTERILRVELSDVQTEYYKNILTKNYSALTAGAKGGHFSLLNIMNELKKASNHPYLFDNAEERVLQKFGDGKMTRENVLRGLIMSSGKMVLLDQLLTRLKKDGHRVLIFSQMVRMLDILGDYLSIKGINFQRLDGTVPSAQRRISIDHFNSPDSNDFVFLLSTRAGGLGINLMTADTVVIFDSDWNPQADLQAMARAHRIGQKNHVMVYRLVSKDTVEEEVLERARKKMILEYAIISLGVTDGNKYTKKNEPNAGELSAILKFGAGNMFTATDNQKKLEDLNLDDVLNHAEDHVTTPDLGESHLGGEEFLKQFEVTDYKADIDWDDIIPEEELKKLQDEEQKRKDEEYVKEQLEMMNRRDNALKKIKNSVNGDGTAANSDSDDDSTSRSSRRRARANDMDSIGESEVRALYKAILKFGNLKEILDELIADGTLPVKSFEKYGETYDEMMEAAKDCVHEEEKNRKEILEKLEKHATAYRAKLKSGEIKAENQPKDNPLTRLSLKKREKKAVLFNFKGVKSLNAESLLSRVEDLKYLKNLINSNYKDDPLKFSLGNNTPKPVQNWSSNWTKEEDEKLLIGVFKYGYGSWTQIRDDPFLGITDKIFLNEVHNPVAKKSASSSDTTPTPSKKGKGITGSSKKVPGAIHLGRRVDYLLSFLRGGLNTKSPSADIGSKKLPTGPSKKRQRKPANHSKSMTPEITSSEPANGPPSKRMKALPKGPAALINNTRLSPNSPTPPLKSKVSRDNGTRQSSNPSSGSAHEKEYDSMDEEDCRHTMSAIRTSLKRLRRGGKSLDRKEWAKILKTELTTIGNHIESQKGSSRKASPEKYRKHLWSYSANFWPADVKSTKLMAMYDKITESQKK

Protein translocase subunit SecA (Escherichia coli (strain K12)), sequence (P10408 whole entry): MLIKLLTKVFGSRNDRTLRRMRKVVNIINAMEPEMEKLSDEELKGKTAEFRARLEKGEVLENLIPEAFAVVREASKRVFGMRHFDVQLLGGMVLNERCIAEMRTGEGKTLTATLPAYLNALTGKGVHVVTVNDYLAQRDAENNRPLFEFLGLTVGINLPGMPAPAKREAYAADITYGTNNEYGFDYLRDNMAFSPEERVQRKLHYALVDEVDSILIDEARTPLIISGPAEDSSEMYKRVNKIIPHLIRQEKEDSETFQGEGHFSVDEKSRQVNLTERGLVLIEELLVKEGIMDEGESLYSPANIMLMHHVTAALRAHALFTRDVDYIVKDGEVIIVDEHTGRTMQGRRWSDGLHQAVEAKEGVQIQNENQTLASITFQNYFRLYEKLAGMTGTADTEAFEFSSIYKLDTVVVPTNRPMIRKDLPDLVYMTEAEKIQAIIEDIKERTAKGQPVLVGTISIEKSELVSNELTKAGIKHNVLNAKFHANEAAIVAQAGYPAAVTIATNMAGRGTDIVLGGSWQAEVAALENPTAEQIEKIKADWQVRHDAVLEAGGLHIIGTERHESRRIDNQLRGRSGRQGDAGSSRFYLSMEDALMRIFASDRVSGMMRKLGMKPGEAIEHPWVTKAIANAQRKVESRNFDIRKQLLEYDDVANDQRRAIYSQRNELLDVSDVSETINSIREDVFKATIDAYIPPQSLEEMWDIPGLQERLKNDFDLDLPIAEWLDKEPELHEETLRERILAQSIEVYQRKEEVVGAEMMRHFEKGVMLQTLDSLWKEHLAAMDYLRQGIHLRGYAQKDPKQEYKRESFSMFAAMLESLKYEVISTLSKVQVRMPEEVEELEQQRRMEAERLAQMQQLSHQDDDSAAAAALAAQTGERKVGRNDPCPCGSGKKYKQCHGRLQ
Sialic acid-binding Ig-like lectin 9 (Homo sapiens), sequence (Q9Y336 whole entry): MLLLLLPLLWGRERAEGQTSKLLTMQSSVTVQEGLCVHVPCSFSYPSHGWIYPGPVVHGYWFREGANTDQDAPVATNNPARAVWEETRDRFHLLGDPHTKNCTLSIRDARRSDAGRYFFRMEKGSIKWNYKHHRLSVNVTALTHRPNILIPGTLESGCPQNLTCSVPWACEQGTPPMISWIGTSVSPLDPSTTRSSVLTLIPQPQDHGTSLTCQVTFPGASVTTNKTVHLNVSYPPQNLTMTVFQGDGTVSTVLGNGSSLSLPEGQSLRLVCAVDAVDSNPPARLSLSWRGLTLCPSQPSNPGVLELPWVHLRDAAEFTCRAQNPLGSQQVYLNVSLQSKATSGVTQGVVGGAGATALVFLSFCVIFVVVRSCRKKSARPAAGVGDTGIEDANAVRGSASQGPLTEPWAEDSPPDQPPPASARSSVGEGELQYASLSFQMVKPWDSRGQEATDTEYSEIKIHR

Row | Compound | Percent Effect [1] [%] | Percent Effect [2] [%] | Percent Effect [3] [%] | Percent Effect [4] [%] | Percent Effect (Trypanosoma cruzi) [%] | Percent Effect [5] [%] | Percent Effect [6] [%] | Percent Effect (Homo sapiens) [%] | Percent Effect [7] [%] | Percent Effect [8] [%] | Percent Effect [9] [%]
1 | CN(C)C(=O)N1CCN(Cc2noc(Cc3ccccc3)n2)CC1 | -2.44 | 0 | -1.46 | 6.32 | -0.661 | -2.28 | -0.409 | -0.594 | 2.46 | -3.8 | -2.99
2 | CCN1CC2(CCN(CCOCCO)CC2)CC(c2ccccc2)C1=O (stereo unspecified) | -1.44 | 8 | -14.6 | 3.65 | 0.292 | -3.12 | 15.2 | 14.3 | 2.73 | 8.64 | -6.05
3 | CNS(=O)(=O)c1ccc(C(=O)N2CCCC(n3cccn3)C2)cc1 (stereo unspecified) | -7.19 | 13.2 | -7.33 | 8.86 | 4.89 | -4.21 | 2.17 | 1.3 | 3.43 | 17.1 | -14.7
4 | COc1ccc(CCC(=O)N2CCCC2Cn2cc(C)cn2)cc1F (stereo unspecified) | -2.77 | 0 | 9.15 | 2.46 | 1.27 | 4 | -2.67 | -9.57 | 1.91 | 2.35 | -12.9
5 | CC(C)C(=O)N1CCCC(c2ncncc2-c2ccncc2)C1 (stereo unspecified) | -0.489 | 10.7 | 4.63 | -4.06 | 5.91 | -4.89 | 6.61 | -4.43 | 1.06 | 8.97 | -4.02
6 | COc1ncc(-c2nccn2CCN(C)C)cn1 | -3.87 | -2.7 | -2.61 | 1.15 | -0.965 | -3.81 | 20.9 | 2.02 | -2.65 | 2.44 | -3.6
7 | Cn1cc(C2CC(=O)NC23CCN(CC2CC2)CC3)cn1 (stereo unspecified) | -4.62 | 5.33 | -4.75 | 13.8 | 2.32 | 4.12 | 10.1 | 0.353 | 1.04 | 10 | -6.87
8 | Cn1cc(C[C@H]2[C@H](N3CCOCC3)CCN2C(=O)c2ccco2)cn1 | -7.84 | 5.33 | 7.06 | -0.822 | -7.09 | -0.699 | 7.49 | 21.2 | 2.13 | 6.41 | -4.64
9 | CCc1cnc2c(c1NCc1cccc(OC)c1)c(=O)n(C)c(=O)n2C | -0.146 | 23.4 | -3.97 | -14.3 | 0.0986 | -4.52 | 5.74 | 19.2 | 3.17 | 14.1 | -8.85
10 | CCC(=O)N1CCC2(CC1)c1nc[nH]c1CCN2S(C)(=O)=O | -5.57 | 12.5 | -6.81 | 9.02 | 4.18 | 23 | 11.8 | 13.6 | 5.26 | 10.3 | -5.69
11 | CCCNCc1cc2c(C)cc(C)cc2n2c(=O)n(C)nc12 | -5.13 | 4.05 | 11 | 0.45 | 4.94 | 9.05 | 5.62 | 16.2 | 4.3 | 3.9 | -20

— ChEMBL document CHEMBL3988442, “University of Dundee, Small-Polar-MMV Screening Library” (2021)
